In PubChem BioAssay one finds composite z-score and z-score data, which are given here for six compounds.

Test [1] can be described thus: binders of probe aFSTL3 on microarray, primary screen, stem cell growth factor project, biochemical, small-molecule microarray, fluorescence 635/667 (AID 1064).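 Further: measures binding of the biotinylated anti-FSTL3 antibody to printed compounds.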 The conditions noted are these: higher = more signal.
Test [2] can be described thus: binders from COS7 lysate, DM2A8 probe, primary screen, torsin A project, cell lysate, small-molecule microarray, fluorescence 635/667 (AID 1065). Particulars: higher = more signal, COS7 lysate expressing mutant human TOR1A.
Test [3] in a line: binders of probe aFGF2 on microarray, primary screen, stem cell growth factor project, biochemical, small-molecule microarray, fluorescence 635/667 (AID 1067).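 Further: measures binding of biotinylated aFGF2 protein to printed compounds on slides; z-score merges feature fluorescence and signal-to-noise across triplicate slides.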 Particulars: higher = more signal.
Test [4] in a line: binders of probe aFGF10 on microarray, primary screen, stem cell growth factor project, biochemical, small-molecule microarray, fluorescence 635/667 (AID 1071).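 Further: score merges 667 nm spot intensity and signal to noise from triplicate slides.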 Particulars: higher = more signal.
Test [5] has as its target Neurogenic locus notch homolog protein 2 (Homo sapiens) (UniProt Q04721). As to the kind of experiment: Notch2 binders on small-molecule microarrays, primary screen, biochemical, small-molecule microarray, 635 nm fluorescence, stem cell growth factors (AID 1073). The conditions noted are these: Notch2 binding, higher = more signal.
In test [6] the target is Pro-neuregulin-1, membrane-bound isoform (Homo sapiens) (UniProt Q02297). The experiment in a line: NRG1 binders on small-molecule microarrays, primary screen, psychiatric disease protein project, biochemical, small-molecule microarray, fluorescence 635/667 (AID 1075).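 Further: score combines 667 nm spot fluorescence with signal to noise.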 The conditions noted are these: NRG1 binding, 635 nm fluorescence, higher = more signal.
Pro-neuregulin-1, membrane-bound isoform (Homo sapiens), sequence (Q02297 whole entry, looked up, the tested form may be a part, canonical isoform): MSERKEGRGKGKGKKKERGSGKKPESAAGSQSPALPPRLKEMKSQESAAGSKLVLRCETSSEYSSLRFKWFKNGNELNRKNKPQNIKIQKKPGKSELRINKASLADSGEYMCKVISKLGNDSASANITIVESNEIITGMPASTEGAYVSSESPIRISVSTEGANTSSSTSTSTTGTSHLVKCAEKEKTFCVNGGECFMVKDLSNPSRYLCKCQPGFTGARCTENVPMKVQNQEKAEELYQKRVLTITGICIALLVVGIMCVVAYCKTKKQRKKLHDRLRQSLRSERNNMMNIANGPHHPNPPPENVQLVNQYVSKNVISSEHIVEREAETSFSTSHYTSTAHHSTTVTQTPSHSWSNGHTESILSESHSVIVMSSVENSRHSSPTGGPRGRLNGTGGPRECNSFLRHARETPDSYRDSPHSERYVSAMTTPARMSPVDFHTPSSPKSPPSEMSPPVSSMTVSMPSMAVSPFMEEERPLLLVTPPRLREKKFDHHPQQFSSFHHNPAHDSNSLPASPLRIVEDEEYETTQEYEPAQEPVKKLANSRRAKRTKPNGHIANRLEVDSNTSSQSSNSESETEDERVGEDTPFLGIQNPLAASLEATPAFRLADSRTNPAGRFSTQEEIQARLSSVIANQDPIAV
Test [7] relates to Neuregulin-1 EGF-like domain. The experiment in a line: binders of neuregulin-1 EGF-like domain, primary screen, biochemical, small-molecule microarray, 635 nm fluorescence (AID 1081).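 Further: binding of the protein to compounds printed on small-molecule microarray slides.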 Particulars: small-molecule microarray binding, higher = more signal.
Test [8] in a line: FRG1 promoter luciferase signal modulators, primary screen, FRG1 inhibition for FSHD, cell-based, C2C12 myotubes, firefly/Renilla luciferase, luminescence (AID 1084). Particulars: higher = more signal, called active from +8 up or from −8 down.
Test [9] can be described thus: binders of probe aFST on microarray, primary screen, stem cell growth factor project, biochemical, small-molecule microarray, fluorescence 635/667 (AID 1086).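 Further: score merges 667 nm fluorescence with signal-to-noise of each printed compound spot.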 Particulars: higher = more signal.
Test [10] can be described thus: binders of probe aHhip on microarray, primary screen, stem cell growth factor project, biochemical, small-molecule microarray, fluorescence 635/667 (AID 1087).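 Further: score merges spot fluorescence at 667nm with spot signal to noise ratio.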 The conditions noted are these: higher = more signal.
Test [11] relates to PRMT1 (protein arginine N-methyltransferase 1). The experiment in a line: PRMT1 binders on small-molecule microarrays, primary screen, biochemical, small-molecule microarray, 635 nm fluorescence (AID 1088).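 Further: binding of Prmt1 protein to compounds spotted on small-molecule microarray slides.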 Particulars: small-molecule microarray binding, higher = more signal.
The nature of test [12]: yeast growth modulation, basal conditions, primary screen, YJM789 clinical isolate, OD600, 24 h (AID 1089).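 Further: growth of clinical yeast isolate S. cerevisiae YJM 789 seeded 1000 cells per well; test concentration not given here.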 The conditions noted are these: S. cerevisiae YJM789 growth, higher = more signal, called active from +8 up or from −8 down.
The nature of test [13]: fission yeast growth modulation, primary screen, strain 972, OD600, 24 h, no modulator (AID 1090).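 Further: basal condition with compound alone and no growth modifier present; test concentration not given here.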 Particulars: S. pombe 972 growth, higher = more signal, called active from +8 up or from −8 down.
Test [14] in a line: S. cerevisiae growth modulation with rapamycin, primary screen, strain BY4716, OD600, 96 h (AID 1091). Further: test concentration not given here. The conditions noted are these: higher = more signal, called active from +8 up or from −8 down.
In test [15] the target is Torsin-1A-interacting protein 2 (Homo sapiens) (UniProt Q8NFQ8). The experiment in a line: LULL1 binders on small-molecule microarray, primary screen, cell lysate, human LULL1 lysate, 635/667 nm fluorescence (AID 1092).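 Further: probe is lysate of COS7 cells overexpressing human LULL1; score merges per-feature 667 nm fluorescence with signal-to-noise.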 The conditions noted are these: hLULL1 lysate binding, 635 nm fluorescence, higher = more signal.
Torsin-1A-interacting protein 2 (Homo sapiens), sequence (Q8NFQ8 whole entry, looked up): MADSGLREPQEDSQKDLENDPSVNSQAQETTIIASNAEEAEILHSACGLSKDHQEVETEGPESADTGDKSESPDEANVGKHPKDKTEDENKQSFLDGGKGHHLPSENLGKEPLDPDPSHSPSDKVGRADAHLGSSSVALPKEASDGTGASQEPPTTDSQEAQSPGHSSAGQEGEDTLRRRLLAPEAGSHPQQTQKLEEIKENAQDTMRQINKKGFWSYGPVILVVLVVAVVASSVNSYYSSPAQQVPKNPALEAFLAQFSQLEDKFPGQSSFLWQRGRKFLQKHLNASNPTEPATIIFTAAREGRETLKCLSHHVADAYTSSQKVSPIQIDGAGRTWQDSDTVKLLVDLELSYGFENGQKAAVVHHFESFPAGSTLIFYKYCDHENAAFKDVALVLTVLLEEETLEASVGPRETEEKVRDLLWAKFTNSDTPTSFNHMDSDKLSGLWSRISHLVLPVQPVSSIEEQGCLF
The nature of test [16]: E. coli growth modulation, two-sided OD650, primary screen, E. coli filamentation project, strain DRC41, 24 h (AID 1093).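 Further: MC1000 strain lacking acrAB efflux and sulA so SOS filamentation is blocked; test concentration not given here.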 The conditions noted are these: OD650, 24 h, higher = more signal, called active from +8 up or from −8 down.
A short description of test [17]: small-molecule microarray binders of probe aLefty2, primary screen, biochemical, biotinylated probe, 635/667 nm fluorescence (AID 1094).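 Further: score merges spot fluorescence near 667 nm with spot signal-to-noise ratio.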 Particulars: higher = more signal.
The subject of test [18] is Noggin (protein binding on small-molecule microarray). As to the kind of experiment: Noggin binders on small-molecule microarray, primary screen, biochemical, 635/667 nm fluorescence (AID 1095).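 Further: score merges 667 nm feature fluorescence with signal to noise over triplicate slides.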 The conditions noted are these: 635 nm fluorescence, higher = more signal.
The target of test [19] is Neurogenic locus notch homolog protein 3 (Homo sapiens) (UniProt Q9UM47). As to the kind of experiment: NOTCH3 binders on small-molecule microarray, primary screen, biochemical, 635/667 nm fluorescence (AID 1096). Particulars: NOTCH3 binding, 635 nm fluorescence, higher = more signal.
Neurogenic locus notch homolog protein 3 (Homo sapiens), sequence (Q9UM47 whole entry, looked up): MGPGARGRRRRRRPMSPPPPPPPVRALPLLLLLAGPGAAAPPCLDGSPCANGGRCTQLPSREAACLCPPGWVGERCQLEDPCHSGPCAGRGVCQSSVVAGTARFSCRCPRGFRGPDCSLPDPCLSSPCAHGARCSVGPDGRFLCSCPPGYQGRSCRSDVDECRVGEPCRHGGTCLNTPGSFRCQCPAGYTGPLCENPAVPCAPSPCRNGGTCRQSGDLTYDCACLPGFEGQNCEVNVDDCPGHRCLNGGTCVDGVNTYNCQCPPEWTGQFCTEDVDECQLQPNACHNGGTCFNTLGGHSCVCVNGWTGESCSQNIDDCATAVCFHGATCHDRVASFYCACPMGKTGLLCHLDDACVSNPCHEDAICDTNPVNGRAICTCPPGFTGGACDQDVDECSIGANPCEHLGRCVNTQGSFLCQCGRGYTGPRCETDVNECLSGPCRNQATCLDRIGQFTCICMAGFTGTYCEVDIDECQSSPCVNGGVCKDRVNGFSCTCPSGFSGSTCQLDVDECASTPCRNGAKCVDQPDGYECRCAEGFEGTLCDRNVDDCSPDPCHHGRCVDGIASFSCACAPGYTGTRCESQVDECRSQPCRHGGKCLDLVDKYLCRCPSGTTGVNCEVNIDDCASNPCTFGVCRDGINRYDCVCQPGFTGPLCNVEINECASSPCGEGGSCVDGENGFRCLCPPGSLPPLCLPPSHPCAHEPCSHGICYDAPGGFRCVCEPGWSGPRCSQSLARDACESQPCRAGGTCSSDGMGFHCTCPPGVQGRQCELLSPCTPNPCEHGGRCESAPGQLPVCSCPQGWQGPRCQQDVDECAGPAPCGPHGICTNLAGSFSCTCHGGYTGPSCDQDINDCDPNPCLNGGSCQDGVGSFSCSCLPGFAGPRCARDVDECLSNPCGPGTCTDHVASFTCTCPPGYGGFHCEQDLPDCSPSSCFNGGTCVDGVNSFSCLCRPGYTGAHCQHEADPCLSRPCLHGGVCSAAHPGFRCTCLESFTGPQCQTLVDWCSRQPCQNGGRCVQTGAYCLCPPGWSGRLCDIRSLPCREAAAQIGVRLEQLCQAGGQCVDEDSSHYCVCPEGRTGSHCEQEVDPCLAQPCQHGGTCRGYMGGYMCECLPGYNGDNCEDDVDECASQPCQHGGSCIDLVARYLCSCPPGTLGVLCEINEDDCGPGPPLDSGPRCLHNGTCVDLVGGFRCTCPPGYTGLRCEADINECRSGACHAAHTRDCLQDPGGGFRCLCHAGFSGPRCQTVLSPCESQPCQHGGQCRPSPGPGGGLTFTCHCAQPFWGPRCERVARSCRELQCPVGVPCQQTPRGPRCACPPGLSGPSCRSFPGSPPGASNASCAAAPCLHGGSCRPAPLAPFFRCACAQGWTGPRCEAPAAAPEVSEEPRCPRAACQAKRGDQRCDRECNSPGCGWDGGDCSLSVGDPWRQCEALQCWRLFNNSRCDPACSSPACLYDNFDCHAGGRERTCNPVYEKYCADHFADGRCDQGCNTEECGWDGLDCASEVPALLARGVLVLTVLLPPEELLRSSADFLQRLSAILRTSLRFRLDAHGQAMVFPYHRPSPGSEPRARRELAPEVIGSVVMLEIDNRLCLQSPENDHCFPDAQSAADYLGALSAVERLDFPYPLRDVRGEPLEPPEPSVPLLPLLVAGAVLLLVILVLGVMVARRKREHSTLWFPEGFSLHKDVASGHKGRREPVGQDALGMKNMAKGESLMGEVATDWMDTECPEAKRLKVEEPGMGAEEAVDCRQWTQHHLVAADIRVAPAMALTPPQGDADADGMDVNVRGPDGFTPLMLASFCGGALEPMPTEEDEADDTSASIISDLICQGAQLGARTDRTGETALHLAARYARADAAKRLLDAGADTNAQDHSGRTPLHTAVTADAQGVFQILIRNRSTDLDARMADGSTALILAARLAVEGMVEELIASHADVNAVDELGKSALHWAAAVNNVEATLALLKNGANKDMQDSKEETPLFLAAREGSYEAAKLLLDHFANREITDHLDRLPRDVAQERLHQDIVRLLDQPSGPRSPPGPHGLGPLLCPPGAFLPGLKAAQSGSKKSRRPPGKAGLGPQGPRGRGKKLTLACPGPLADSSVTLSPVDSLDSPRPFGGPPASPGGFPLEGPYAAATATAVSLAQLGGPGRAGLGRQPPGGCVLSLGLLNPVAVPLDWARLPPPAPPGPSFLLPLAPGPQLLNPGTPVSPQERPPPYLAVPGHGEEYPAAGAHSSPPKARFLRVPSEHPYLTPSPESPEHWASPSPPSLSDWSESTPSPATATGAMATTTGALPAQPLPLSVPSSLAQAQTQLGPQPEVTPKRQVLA
Test [20] is described as follows: small-molecule microarray binders of probe aEGFR, primary screen, biochemical, biotinylated probe, 635/667 nm fluorescence (AID 1097).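 Further: probe is a biotinylated anti-EGFR antibody binding compounds printed on slides; score combines fluorescence near 667 nm and signal to noise of each spot.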 Particulars: higher = more signal.

Where “and” joins values, the source holds several entries; their conditions need not be identical. Equal entries are not always repeated. Calls of active or inactive are those of the source.

As for `COCn1c2ccccc2c2nnc(C(C)=O)nc21`, the composite z-score is -0.401 and -0.253 in test [1]; 0.416 and -0.0491 in [2]; -0.108 and -0.112 in [3]; 0.111 and 0.226 in test [4]; -0.0995 and 0.194 in [5]; -0.325 and -0.146 in test [6]. The composite z-score in [7] was -0.29 and -0.548; in test [9], 0.252 and -0.0637; in [10] it was -0.0994 and 0.0515; in test [11], -0.217 and 0.724; in [15], -0.0703 and 0.184; in test [17], -0.0702 and -0.0137. The composite z-score in [18] was 0.1 and 0.372; in test [19] it was -0.007 and 0.307; in test [20], -0.0398 and -0.123. In addition, the z-score is 0.51 (inactive) and 0.697 (inactive) in [8]; -0.405 (inactive) and -0.362 (inactive) in test [12]; -0.267 (inactive) and -1.08 (inactive) in test [13]; -0.189 (inactive) and -0.135 (inactive) in test [14]; -0.35 (inactive) and -0.768 (inactive) in test [16].
`C=CCN(C(=O)C1N(C(C)(C)CO)C(=O)C2C(C(=O)O)C3C=CC21O3)C(C)(C)C` (stereo not given): the composite z-score in test [1] was 0.974 and 1.67; in [2], -1.54 and -0.705; in [3], -0.232 and -0.112; in test [4], -1.48 and 0.207; in test [5], -2.19 and -1.87; in [6] it was -0.396 and 0.389. For the same compound, the composite z-score in test [7] is 0.154 and 1.46; in test [9], -1.37 and -1.24; in test [10], -0.427 and -0.0994; in test [11] it was -0.805 and -0.846; in [15] it was -0.139 and 1.91; in test [17], 0.003 and 0.146. Besides, the composite z-score in test [18] was -2.82 and -3.2; in test [19], -1.74 and -1.4; in test [20], -0.347 and -0.228. Further, the z-score in [8] was 0.198 (inactive) and -0.0048 (inactive); in [12] it was 0.69 (inactive) and 1.34 (inactive); in test [13] it was 0.53 (inactive) and 0.365 (inactive); in [14], 0.961 (inactive) and 1.35 (inactive); in [16], -0.0599 (inactive) and 0.474 (inactive).
For `CCCC[C@@H]1CN2[C@H](c3ccc(Br)cc3)[C@@H](C)CC[C@H]2C(=O)O1`, the composite z-score is -0.419 and -0.254 in test [1]; -0.309 and 0.41 in test [2]; -0.129 and -0.103 in test [3]; -0.0574 and -0.132 in test [4]; -0.118 and -0.134 in [5]; 0.0412 and -0.139 in test [6]. Besides, the composite z-score was -0.246 and -0.605 in [7]; -0.0739 and -0.0224 in [9]; 0.0264 and -0.0237 in test [10]; -0.214 and 0.499 in [11]; -0.461 and -0.18 in test [15]; -0.234 and -0.145 in test [17]. Further, the composite z-score in test [18] is 0.16 and 0.31; in test [19] it was -0.391 and -0.433; in test [20] it was -0.174 and -0.137. The z-score in [8] was -1.09 (inactive) and 0.204 (inactive); in test [12] it was -0.156 (inactive) and -0.142 (inactive); in test [13], -19.4 (active) and -17.4 (active); in [14] it was -0.269 (inactive) and -0.224 (inactive); in test [16] it was 0.298 (inactive) and 0.24 (inactive).
Take `C=CCN(Cc1ccccc1)C(=O)C1N(c2ccc(CCO)cc2)C(=O)C2C(C(=O)O)C3C=CC21O3` (stereo not given): the composite z-score in test [1] was 1.72 and 0.902; in test [2], -0.723 and -0.963; in test [3], -0.194 and -0.19; in test [4] it was -0.362 and -0.749; in [5] it was -2.7 and -2.66; in [6], 0.191 and -0.96. Moreover, the composite z-score in test [7] was 0.161 and -0.559; in test [9], -1.44 and -0.907; in test [10] it was -0.0994 and -0.431; in test [11], -1.64 and -0.655; in test [15] it was -0.933 and -1.02; in test [17] it was 0.0395 and 0.0834. Further, the composite z-score in [18] was -2.88 and -1.99; in test [19], -1.35 and -1.12; in test [20] it was -0.418 and -0.305. In addition, the z-score is 2.4 (inactive) and 1.24 (inactive) in test [8]; 0.774 (inactive) and -0.721 (inactive) in test [12]; -0.455 (inactive) and 0.116 (inactive) in [13]; 0.599 (inactive) and -1.29 (inactive) in test [14]; 1.12 (inactive) and 2.04 (inactive) in [16].
As for `CC(C)CON=C1C[C@@H](O)[C@@H](O)[C@@H]2[C@@H]3C(=O)N(c4cccc(Oc5ccccc5)c4)C(=O)[C@@H]3CC[C@H]12`, the composite z-score in test [1] is -0.273; in test [2] it was 0.459; in test [3], -0.179; in test [4], 0.253; in test [5], 0.547; in [6], 0.685. Also, the composite z-score was 0.781 in [7]; 0.769 in test [9]; -0.0645 in test [10]; 0.973 in test [11]; 0.897 in [15]; -0.136 in test [17]. Besides, the composite z-score in [18] was 0.318; in [19], 0.951; in test [20], -0.0549. The z-score is -0.423 (inactive) in test [8]; 0.097 (inactive) in test [12]; 0.561 (inactive) in test [13]; -0.54 (inactive) in [14]; 1.04 (inactive) in [16].
In the case of `C#CCCCON=C1C[C@@H](O)[C@@H](O)[C@@H]2[C@@H]3C(=O)N(C4CCCCC4)C(=O)[C@@H]3CC[C@H]12`, the composite z-score in test [1] was -0.283; in test [2], 0.145; in test [3], -0.0423; in test [4] it was 0.612; in [5], 0.784; in [6], 0.717. The composite z-score in test [7] was 0.793; in [9], 0.346; in test [10] it was -0.0994; in test [11] it was 0.589; in test [15], 1; in [17] it was 0.0103. The composite z-score in [18] is 0.417; in test [19], 0.71; in test [20], -0.0842. Also, the z-score in test [8] is -0.298 (inactive); in [12] it was -0.177 (inactive); in test [13] it was -0.539 (inactive); in test [14], -0.193 (inactive); in test [16], 0.318 (inactive).
